Screening data from PubChem BioAssay.
Hits are enriched below; roughly 2.3% of the tested compounds scored in any of these assays.
ALOX15 inhib = blocks human 15-lipoxygenase activity; purified 15hLO-1, xylenol orange hydroperoxide absorbance; Potency, µM (series often up to 57.1 µM), without a hit: at the highest dose activity change, negative = inhibition, usual class: inhibitors; 74,000 tested, 1.4% active; AID 887; note: potency is the fitted concentration of half-maximal effect; % is set by controls: 0 for no effect and ±100 for the full control effect; nearly all actives have a fitted effect of over 55% in size
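Quantitative HTS in 25 mM Hepes pH 7.5 containing 0.01% Triton X-100: human 15hLO-1 at 40 nM, arachidonic acid at 50 uM, 6 min turnover. Product quantified via ferrous oxidation/xylenol orange, 573:405 nm absorbance ratio.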
UbGFP stabilizer = ubiquitin-GFP accumulation via proteasome inhibition; Ubiquitin-GFP reporter cells, proteasome inhibition, GFP fluorescence; response scale: untreated = 0%, 10 µM MG-132 = 100%; Potency, µM (highest dose often 45.9 µM), without a hit: at the highest dose activation (GFP accumulation), actives largely listed as activators; 67,000 tested, under 10 active; AID 526; active = well fitted activation curve with a large enough effect, not every such curve was filed as active; inconclusive = small, poorly fitted or top-dose-only effect, or another doubt; inactive = no such curve, though single readings can be large or run the other way; note: potency is the fitted concentration of half-maximal effect
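Proteasome blockade was scored as a rise in GFP-expressing U2OS cells carrying a ubiquitin(G76V)-GFP construct, imaged after 4 hr compound treatment at 37 °C across a 46 uM–2.9 nM series.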
Tau filament bind = binds recombinant human tau filaments | recombinant tau filaments, thioflavin S fluorescence, 15 h; filaments grown with octadecylsulfate alongside compound | P10636 | Potency, µM (highest dose often 57.1 µM), for inactives: top-dose activity change, negative = inhibition | 71,000 tested, 2% active;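 note: potency is the fitted concentration of half-maximal effect; % is set by controls: 0 for no effect and ±100 for the full control effect; actives lower thioflavin S fluorescence by blocking filaments or displacing dye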
Target sequence (P10636 whole entry, looked up): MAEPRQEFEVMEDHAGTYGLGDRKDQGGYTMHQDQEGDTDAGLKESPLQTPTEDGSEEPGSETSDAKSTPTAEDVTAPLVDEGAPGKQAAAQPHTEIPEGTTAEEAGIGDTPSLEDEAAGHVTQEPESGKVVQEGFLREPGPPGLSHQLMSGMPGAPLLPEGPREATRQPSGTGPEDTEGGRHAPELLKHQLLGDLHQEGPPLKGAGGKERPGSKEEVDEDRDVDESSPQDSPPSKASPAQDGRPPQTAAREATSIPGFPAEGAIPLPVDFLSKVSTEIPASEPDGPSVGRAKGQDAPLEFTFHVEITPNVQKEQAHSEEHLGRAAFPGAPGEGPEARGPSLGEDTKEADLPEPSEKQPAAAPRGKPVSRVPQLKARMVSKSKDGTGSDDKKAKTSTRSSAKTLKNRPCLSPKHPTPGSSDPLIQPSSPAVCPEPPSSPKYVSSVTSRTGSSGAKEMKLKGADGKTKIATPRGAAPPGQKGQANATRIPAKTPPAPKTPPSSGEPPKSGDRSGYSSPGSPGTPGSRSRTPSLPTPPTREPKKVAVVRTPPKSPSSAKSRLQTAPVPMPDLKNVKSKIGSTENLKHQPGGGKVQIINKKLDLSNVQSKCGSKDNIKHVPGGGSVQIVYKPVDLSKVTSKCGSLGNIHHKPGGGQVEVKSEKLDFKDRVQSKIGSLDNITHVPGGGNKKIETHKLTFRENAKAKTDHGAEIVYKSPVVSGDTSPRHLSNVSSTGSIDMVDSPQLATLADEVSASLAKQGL
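Quantitative HTS: thioflavine S signal from ODS-induced tau filaments, excited at 450 nm, emission 510 nm. Conditions: 1 uM tau, 30 uM ODS, 15 h at 37 C, pH 7.4.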
Epigenetic mod = epigenetic GFP locus derepression in mouse cells | mouse C127i GFP locus derepression, cytometry, 30 h | Potency, µM (highest dose often 46.1 µM), for the others: at the highest dose GFP derepression (activation) | 68,000 tested, 0.09% active | AID 597; note: % of control where 0% means no effect
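Derepression screen: silenced CMV-GFP reporter in murine C127i cells, 30 h compound incubation at 37 C, washed cells imaged by laser-scanning cytometer to enumerate GFP-expressing objects of 20 to 120 um.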
15-hLO-2 inh = blocks human 15-lipoxygenase 2 activity. O15296. purified 15hLO-2, xylenol orange hydroperoxide absorbance. Potency, µM (doses to about 57.1 µM), without a hit: top-dose activity change, negative = inhibition, hits mostly inhibitors. 110,000 tested, 0.56% active. AID 881; note: potency is the fitted concentration of half-maximal effect; % is set by controls: 0 for no effect and ±100 for the full control effect; nearly all actives have a fitted effect of over 60% in size
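Purified human 15hLO-2 (50 nM) preincubated 15 min with compound, then 45 uM arachidonic acid for 90 min at RT in 25 mM Hepes pH 7.5, 0.01% Triton X-100. Hydroperoxide detected by Fe-xylenol orange; 573/405 nm absorbance ratio.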
HBB splice mod = modulators of hemoglobin beta chain splicing; HBB splicing reporter cell assay, activation; EGFP reporter with mutant IVS2-654 intron; response scale: normalised to 500 nM splice-correcting PNA; Potency, µM (titrated, usually from 46.1 µM), for the others: at the top dose activation, actives largely listed as activators; 65,000 tested, 0.06% active; AID 925; note: potency is the fitted concentration of half-maximal effect; 0% is about no effect
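Compounds were applied for 2 days to HeLa EGFP-654 cells, 500/well in Optimem with 2% FCS. The reporter's EGFP is disrupted by mis-splicing of beta-globin intron IVS2-654. Readout: summed well GFP fluorescence from 488 nm laser scanning; reference was 500 nM antisense […] 654 PNA.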
* = called active by the depositor; ? = inconclusive; . = no result shown; ! = a repeat was not active; [ ] = another dose, or the depositor's remark. Unless noted, calls come from the whole dose curve; as a rule, active = well fitted curve in the direction sought with a large enough effect; inconclusive = small, poorly fitted or top-dose-only effect, or another doubt; inactive = no such curve, though single readings can be large; an effect the other way counts as inactive or inconclusive.

SMILES	ALOX15 inhib	UbGFP stabilizer	Tau filament bind	Epigenetic mod	15-hLO-2 inh	HBB splice mod
O=C(Nc1ccc(O)cc1)C1CC=CCC1 (centres undefined)	?	12%	13µM*	0%	?	3%
CN1CCN(c2ncc3nc(-c4ccccc4)c(=O)n(Cc4cccs4)c3n2)CC1	7%	0%	35%	0%[9.22 µM]	29%	0%
COc1ccc(N2CCN(C(c3cccs3)C(C)NS(=O)(=O)c3ccccc3)CC2)cc1 (centres undefined)	-15%	-10%	16µM*	-1%	-1%	-1%
CCOc1ccc(C2C(C#N)=C(N)SC(N)=C2C#N)cc1OCC	?	-4%	23%	-2%	?	.
Oc1cc(CN2COc3ccccc32)c(O)cc1CNC1CCCCC1	?	2%[9.17 µM]	-20%[11.4 µM]	9%[9.22 µM]	3.2µM*	5%[9.22 µM]
c1ccc(-c2ccc(N3CC4(CCNCC4)C3)cc2)cc1	-27%	-7%	13µM*	-5%[9.22 µM]	39%	-2%
COC(=O)c1ccc(CC(=O)c2ccc(O)cc2O)o1	-23%	.	.	.	?	.
CCN(CC)CCN1C(=O)c2oc3ccccc3c(=O)c2C1c1ccccc1 (centres undefined)	5%	-2%	-20%	-1%	10%	0%[57.5 µM]
S=C1SCN(C2CCCCCCCCCCC2)CN1C1CCCCCCCCCCC1	12%[11.4 µM]	3%[9.17 µM]	-3%[11.4 µM]	-3%[9.22 µM]	-3%[11.4 µM]	-1%[9.22 µM]
CC(CN(C)C)NC(=O)c1ccc(Cc2nc3ccccc3[nH]2)cc1 (centres undefined)	-3%	.	.	.	.	.
COc1ccc(OC)c(Nc2nc(-c3sc(N)nc3C)cs2)c1	-2%	-5%	10µM*	-1%	19%	.
O=C(O)c1cccc(C[C@H](Br)C(=O)O)c1	-6%[11.4 µM]	5%[9.17 µM]	1%[11.4 µM]	10%[9.22 µM]	-10%[11.4 µM]	2%[9.22 µM]
CCOc1ccc(NCc2nnc(SCC(=O)Nc3cc(C)on3)n2-c2ccc(OC)cc2)cc1	-11%	-6%	16µM*	0%	-9%	-1%
Cn1cccc1C(=O)N1CCC2(CC1)CN(C(=O)Nc1cccc(C#N)c1)C2	13%	-9%	13%	0%[9.22 µM]	-7%	3%
COc1cc(/C=C\C(=O)N2CCCCC2=O)cc(OC)c1OC	.	-5%	?	-2%[9.22 µM]	.	.
C=CCSC1=C(C#N)C(c2ccccc2Cl)CC(=O)N1 (centres undefined)	-9%	-9%	-15%	7%	-2%	-1%[9.22 µM]
c1coc(-c2nc(-c3ccco3)c(-c3ccco3)nc2-c2ccco2)c1	2µM*	2%	?	0%	-26%	0%[57.5 µM]
Cn1c(=O)oc2cc(S(=O)(=O)Nc3ccc4c(c3)OCO4)ccc21	7%	-4%	20µM*	-2%	-7%	0%[57.5 µM]
O=C(c1ccc(F)cc1)C1CCN(CCn2c(=O)[nH]c3ccccc3c2=O)CC1	-10%[25.6 µM]	-1%	32µM*!	-2%[20.6 µM]	23%	0%[20.6 µM]
Fc1ccc(-n2c(-c3ccco3)nc3nc4ccccc4nc32)cc1	-8%	-1%	13µM*	0%	-5%	-1%
N#Cc1c(C(F)(F)F)cc(-c2ccccc2)nc1SCc1nc(N)nc(N2CCOCC2)n1	-21%	6%	56%	10µM*	10%	10µM*
CN(C)c1ccc(/C(=N\O)C(F)(F)F)cc1	?	-2%[9.17 µM]	-12%[11.4 µM]	2%	-1%	-3%[0.0738 µM]
CC1CCC(C(=O)O)([C@H](Br)C(=O)O)CC1 (some centres undefined)	-4%[11.4 µM]	-3%[9.17 µM]	11%[11.4 µM]	0%[9.22 µM]	-7%[11.4 µM]	5%[9.22 µM]
S=C(NCCc1ccccc1)Nc1ccc(Cl)cc1Cl	.	.	.	.	25µM*	.
CCCCCCOC(=O)C1(O)CC2OC1(C)n1c3ccccc3c3c4c(c5c6ccccc6n2c5c31)C(=O)NC4 (centres undefined)	.	.	.	.	-8%[0.0915 µM]	.
SMILES	ALOX15 inhib	UbGFP stabilizer	Tau filament bind	Epigenetic mod	15-hLO-2 inh	HBB splice mod
c1c2c(cc3sc(N4CCCCC4)nc13)OCO2	?	-17%	-29%	-3%	12%	0%
CC1(C)CC[C@]2(C(=O)O)CC[C@]3(C)C(=CC[C@@H]4[C@@]5(C)CC[C@H](O)C(C)(C)[C@@H]5CC[C@@]43C)[C@@H]2C1	.	1%	?	-5%[9.22 µM]	.	.
CN(C)CCCNc1cc(O)c2c(c1O)C(=O)c1ccccc1C2=O	3%[11.4 µM]	-6%[9.17 µM]	1µM*	2%[9.22 µM]	7%[11.4 µM]	0%[9.22 µM]
Cc1onc(-c2ccccc2Cl)c1C(=O)N1CCCc2ccccc21	5%	20%	0%	-2%	-8%	0%[9.22 µM]
O=C(Nc1ccc(N2CCCCC2)c(C(=O)O)c1)c1ccco1	4%	-4%	3%	0%	1%	-1%
O=C1CCC[C@H]2OC12[C@@H](O)CCc1ccccc1 (some centres undefined)	2%[11.4 µM]	.	.	.	.	-1%[9.22 µM]
Cc1ccc(C2C(C#N)=C(N)SC(N)=C2C#N)o1	6.3µM*	9%	-2%	0%	?	0%
CN1C(=O)CC(N2CCC(c3nc4ccccc4[nH]3)CC2)C1=O (centres undefined)	-2%	0%	20µM*	.	4%	1%
c1ccc2c(c1)c1c3n2CCNC3CCC1 (centres undefined)	10%	-3%	-4%	1%	14%[2.29 µM]	.
CC(C)S	-2%	.	-9%	.	-5%	0%
CCCN(CCC)C[C@@H]1CCCCN1CCNC(=O)N1c2ccccc2C(=O)Nc2cccnc21	?	-2%	40µM*	-1%	5%	.
CCOC(=O)CSc1nc2ccc(N3CCOCC3)cc2c(=O)n1Cc1ccc2c(c1)OCO2	20µM*	-9%	-27%	0%	-10%	7%[0.369 µM]
N#CCCn1c(=O)c(CCc2ccccc2)nc2cnc(N3CCOCC3)nc21	-27%	9%	82%	2%[9.22 µM]	0%	-1%
CC1=NOC(=O)/C1=C\c1ccc(-c2cccc(Cl)c2)o1	.	.	.	.	2.5µM*	.
C[C@H](NCCN(C)C)[C@@H]1CCC2C3CCc4cc(O)ccc4[C@H]3CCC21C (some centres undefined)	17%[11.4 µM]	3%[9.17 µM]	-4%[11.4 µM]	-3%[9.22 µM]	5%[11.4 µM]	2%[9.22 µM]
Cc1ccc(S(=O)(=O)N2CCC(C(=O)N[C@@H](C)C(=O)Nc3ccc4c(c3)OCO4)CC2)cc1	-16%	3%	10µM*	9%	-11%	-2%
CCc1c2c(nc3c(C(C)C)cccc13)-c1cccc(=O)n1C2	.	.	174%	.	-9%	2%
COc1cc(CNc2ccc(C)c(C)c2)cc(OC)c1OC	10µM*	-8%	?	2%	?	-2%[9.22 µM]
Cc1ncn(-c2ccccc2O)c1C	-1%[11.4 µM]	3%[9.17 µM]	3%[11.4 µM]	10%[9.22 µM]	-6%[11.4 µM]	-2%[9.22 µM]
Cc1ccc(-c2n[nH]c(=S)n2/N=C/C=C/c2ccccc2[N+](=O)[O-])cc1	.	.	.	.	13µM*	.
CC(=O)c1ccc2c(c1)N(CCCN1CCC(CCO)CC1)c1ccccc1S2	8%[25.6 µM]	9%[20.5 µM]	4µM*	-2%[20.6 µM]	31%[25.6 µM]	0%[20.6 µM]
